GPR151 ag: activators of human GPR151, primary screen, cell-based, PathHunter beta-arrestin, luminescence | PathHunter beta-arrestin GPR151 cells | G-protein coupled receptor 151 (Homo sapiens), Q8TDV0 | activation, % at 11.2 µM | actives 1% (n = 650,000); in the data active = activation above about 4.9%;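 also: 0% = median of compound wells and 100% = cells with positive control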
Target sequence (Q8TDV0 whole entry, looked up): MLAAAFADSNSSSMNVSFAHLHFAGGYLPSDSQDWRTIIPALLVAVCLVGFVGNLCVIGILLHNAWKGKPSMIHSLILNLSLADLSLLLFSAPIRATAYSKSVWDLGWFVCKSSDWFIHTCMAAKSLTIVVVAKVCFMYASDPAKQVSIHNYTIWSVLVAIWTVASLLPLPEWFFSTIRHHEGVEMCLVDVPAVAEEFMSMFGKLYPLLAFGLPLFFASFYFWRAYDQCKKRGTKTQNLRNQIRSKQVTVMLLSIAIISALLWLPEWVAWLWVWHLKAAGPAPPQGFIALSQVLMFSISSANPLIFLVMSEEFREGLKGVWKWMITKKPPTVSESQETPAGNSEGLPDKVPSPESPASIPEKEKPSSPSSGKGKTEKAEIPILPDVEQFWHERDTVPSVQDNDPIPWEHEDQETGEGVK
TEAD-YAP block: TEAD-YAP interaction inhibition, primary screen, TEAD-YAP interaction inhibitor project, luminescence, HEK-TIYL cells; TEAD-Gal4/YAP UAS-luciferase luminescence; inhibition, % at 9.12 µM; actives 1.4% (n = 640,000); AID 1259422, 2018; in the data active = inhibition above about 32%;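 also: 0% = median of test compound wells and 100% = reference inhibitor wells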
MITF primary: MITF inhibitors, primary screen, biochemical, AlphaScreen, human. Microphthalmia-associated transcription factor (Homo sapiens), O75030. AlphaScreen MITF homodimerization, bead proximity signal. inhibition, % at 2.6 µM. actives 0.91% (n = 650,000). AID 1259374, 2018; in the data active = inhibition above about 50%;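 also: 0% = vehicle wells with protein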
FBW7 activator: FBW7 E3 ligase activators, primary screen, biochemical, AlphaScreen, human; normalized activity (activation), % at 26.1 µM; AlphaScreen FBW7–phospho-cyclin E peptide binding, activator screen; actives 0.13% (n = 650,000); F-box/WD repeat-containing protein 7 (Homo sapiens), Q969H0; in the data active = normalized activity above about 1.9%;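 also: purified mutant Fbw7 with reduced substrate affinity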
* hit, by the source's call; . = not tested or not shown. Only some compounds are listed: those with a hit (about 3.5% of all), similar ones and a draw of the others.

SMILES | GPR151 ag | TEAD-YAP block | MITF primary | FBW7 activator
COc1cccc(CN2CCN(Cc3ccco3)[C@@H](C)C2)c1 | -1 | 2 | 3 | 0
COc1cc(C2Nc3ccc(C(=O)c4ccccc4)cc3NC3=C2C(=O)CC(C)(C)C3)ccc1O (centres undefined) | 0 | 41* | -1 | 0
CNC(=O)c1ccccc1Nc1cc(NC(=O)Cc2ccc(F)cc2)ncc1C(F)(F)F | 0 | 72* | -7 | 0
Cc1ccc(NC(=O)CC(N)=S)c(C)c1 | -1 | 1 | -8 | 0
COc1ccc(C(=O)COC(=O)c2ccc(Cl)cc2N)cc1 | 0 | -2 | -4 | 0
Cc1ccc(-c2c3c(nc4sc(C(=O)Nc5ccccc5)c(N)c24)CCCC3)cc1 | -2 | 2 | -17 | 0
COCCn1c(C)cc(C(=O)COC(=O)c2cccnc2SC)c1C | -6 | 10 | 7 | 0
CC(C)c1cc(=O)[nH]c(-n2nc(C3CC3)cc2NC(=O)C(C)(C)C)n1 | 1 | 57* | 3 | -1
c1ccc(-c2ccn[nH]2)c(Nc2ccnc(Nc3ccc(N4CCOCC4)cc3)c2)c1 | 0 | 38* | 8 | -1
O=C(CNCc1cccnc1)Nc1ccc(OC(F)(F)F)cc1 | -1 | 1 | -8 | 0
CS(=O)(=O)NC1CCC(Nc2cc(Nc3ccccc3C(N)=O)c(C(F)(F)F)cn2)CC1 (centres undefined) | -2 | 98* | 11 | 1
COc1ccc(/C=N/NC(=O)c2cn(C)c3ccccc23)cc1O | 0 | 33* | 6 | 0
O=C(Cn1ncc2c(=O)oc3ccccc3c21)Nc1ccccn1 | 0 | 1 | 5 | 0
Nc1nc(Nc2ccccc2F)nc2ccccc12 | -5 | 57* | 5 | 0
Cc1cccc(C)c1NC(=O)CSC1=C(C#N)C(c2ccco2)C2=C(CCCC2=O)N1 (centres undefined) | -1 | 9 | 14 | 0
CC(C)(C)c1csc(NC(=O)c2ccc(S(=O)(=O)N3CCOCC3)cc2)n1 | 2 | 36* | 17 | 0
CC(CCc1ccccc1)NC(=O)c1cnccn1 (centres undefined) | -1 | -43 | -2 | 0
Cc1cccc(-n2ncc3c(NC4CCCCC4)ncnc32)c1 | 2 | 53* | -6 | 0
O=C(CNC1CCCC1)Nc1ccccc1N1CCCCCC1 | 2 | -3 | 18 | 0
COc1cccc(CN2CCN(S(C)(=O)=O)CC2)c1 | 1 | 12 | -4 | 0
O=C(O)CCCCCN1C(=O)/C(=C/c2cccc(O)c2)SC1=S | 4 | 45* | 11 | -1
Cc1n[nH]c(C)c1CNC(=O)CC1C(=O)NCCN1Cc1cccc(Oc2ccccc2)c1 (centres undefined) | 0 | 9 | -1 | 0
CN(C)CC(=O)Nc1cccc(CN(C(=O)c2nc3ccc(-c4cn[nH]c4)cc3s2)C2CC2)c1 | 0 | 0 | -4 | -1
Cc1ccc(CC(=O)N2CC(=O)Nc3ccccc32)cc1 | 4 | 45* | 6 | 0
Cc1cc(C)c2nc(SCC(=O)N3CC(=O)Nc4ccccc43)c(C#N)cc2c1 | 1 | 54* | -2 | 0
SMILES | GPR151 ag | TEAD-YAP block | MITF primary | FBW7 activator
OCCCc1nc2n(n1)C(c1ccccc1)C=C(c1ccc(Cl)cc1)N2 (centres undefined) | -1 | -4 | 19 | 0
CC(=O)N(C)C1=C(N2CCOCC2)C(=O)c2ccccc2C1=O | -2 | 84* | 1 | 0
Oc1c(C(c2cccs2)N2CCN(c3ccccn3)CC2)ccc2cccnc12 (centres undefined) | 1 | 91* | 38 | 0
COC(=O)Nc1nc2ccc(S(=O)c3ccccc3)cc2[nH]1 (centres undefined) | 1 | . | 8 | 0
CC(=O)c1cc2c(cc1NS(=O)(=O)c1ccccc1)OCO2 | -1 | -3 | 5 | 0
CCN(CC)c1ccc(NC(=O)/C=C\c2ccccc2)cc1 | -1 | -27 | 9 | 0
COc1cccc(NC(=O)c2cnc(N3CCN(c4ccccn4)CC3)c3ccccc23)c1 | 1 | 62* | -4 | 0
COc1ccccc1C1=N/C(=C\c2ccc(N(C)C)c([N+](=O)[O-])c2)C(=O)O1 | 0 | -4 | 13 | 0
CC(C)C(=O)Nc1ccc2c(c1)CCCN2C(=O)C1CC1 | 1 | -1 | 6 | 0
Cn1c(-c2ccc(Br)cc2)cnc1NCc1ccc(C#N)cc1 | 0 | -17 | 33 | 0
COCCNC(=O)/C(C#N)=C/C1=C(N2CCOCC2)C(=C\c2ccccc2)/CC1 | 2 | 9 | 9 | -1
O=c1oc2ccc3ccccc3c2cc1-c1csc(NC2CCCCC2)n1 | 0 | 1 | 4 | 0
CCOC(=O)N1CCN(C(c2ccccn2)c2cc(Cl)c3cccnc3c2O)CC1 (centres undefined) | -2 | -5 | 53* | 0
O=C(Cn1nnc(-c2ccccc2)n1)N/N=C/c1cc(Cl)ccc1O | 0 | -1 | 57* | 0
CCN(CC)c1ccc(/C=N/Nc2ncnc(N)c2[N+](=O)[O-])cc1 | -9 | 91* | -13 | -1
Cn1nccc1-c1ccc2cnc(Nc3ccc(-n4cnc(N5CCOCC5)n4)cc3)nc2c1 | 0 | -17 | 1 | 0
COc1ccc(-c2c(C)nn3c(NCc4ccncc4)cc(C)nc23)cc1 | 0 | -7 | 21 | 4.0*
O=C(CSCC(=O)Nc1ccccn1)Nc1ccc2ccccc2c1 | -1 | -15 | 0 | 0
COc1ccc(C(=O)NCC(=O)Nc2cccc(Cl)c2)cc1 | 0 | -8 | 9 | 1
CCc1ccc(-n2c(SCC(=O)Nc3ccc(OC)cc3OC)nc3[nH]ncc3c2=O)cc1 | 2 | 25 | 1 | 0
Cc1ccc(C(=O)Nc2cc(C)c(C)cc2O)cc1 | -3 | 0 | 0 | 0
N#C/C(=C\c1ccc(O)c(O)c1)C(=O)c1ccc(O)c(O)c1 | 0 | 5 | 86* | 0
O=C1Nc2ccc(S(=O)(=O)Nc3ccc(NS(=O)(=O)c4ccc5c6c(cccc46)C(=O)N5)cc3)c3cccc1c23 | 1 | 0 | 22 | 0
COc1ccc(C(=O)Nc2nc3c(Cl)cccc3s2)c(OC)c1 | 1 | 78* | -17 | 0
Cc1cccc(Cc2c(C)nc3c(C(=O)N4CCCC4)cnn3c2C)c1 | 2 | -6 | -1 | 0
SMILES | GPR151 ag | TEAD-YAP block | MITF primary | FBW7 activator
Cc1cnc(Nc2ccc(N3CCOCC3)cc2)nc1Nc1ccc2c(c1)OCO2 | 4 | 80* | 18 | 0
CCCN1CCC2(CC1)NC(=O)N(CC(=O)NCCc1ccc(OC)c(OC)c1)C2=O | 0 | 8 | 15 | 2.7*
N#CC1=C(N)Oc2n[nH]c(-c3cccc([N+](=O)[O-])c3)c2C1c1ccccc1Cl (centres undefined) | -2 | 9 | 19 | 0
CC(C)(C)c1ccc(NC(=O)N2CCc3ccccc32)cc1 | -4 | 87* | 8 | 0
CCC(=O)N(CCCO)Cc1cc2ccc(C)cc2[nH]c1=O | -1 | 36* | 1 | 1
COc1ccc(-c2cc(C(F)(F)F)n3nc(C(=O)Nc4ccc(Cl)cc4Cl)cc3n2)cc1OC | 0 | -4 | 9 | 0
